PubChem BioAssay AID720591 (Broad Institute, 2013)
The campaign covered roughly 1,200 compounds. About 60 (5%) were called active. Not shown: some 1% with an inconclusive outcome.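 The calls were made as follows: active = Decreasing signal and fitted IC50 at most twice the top valid tested dose; inconclusive = Bad fit or a level curve showing 30 to 70% inhibition; inactive = the rest.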 The list is a sample of the results. Entries with a potency or affinity are not part of this list.

molecular target: NAD-dependent protein deacylase sirtuin-5, mitochondrial (Homo sapiens) (UniProt Q9NXA8); assay: SIRT5 desuccinylase inhibitors, dose response, biochemical, fluorescence imaging, cherry-pick, set 5 (AID 720591); settings: Purified SirT5, succinyl-peptide AMC, trypsin-coupled fluorescence; series mostly up to 15 µM
Sequence (Q9NXA8 whole entry, looked up): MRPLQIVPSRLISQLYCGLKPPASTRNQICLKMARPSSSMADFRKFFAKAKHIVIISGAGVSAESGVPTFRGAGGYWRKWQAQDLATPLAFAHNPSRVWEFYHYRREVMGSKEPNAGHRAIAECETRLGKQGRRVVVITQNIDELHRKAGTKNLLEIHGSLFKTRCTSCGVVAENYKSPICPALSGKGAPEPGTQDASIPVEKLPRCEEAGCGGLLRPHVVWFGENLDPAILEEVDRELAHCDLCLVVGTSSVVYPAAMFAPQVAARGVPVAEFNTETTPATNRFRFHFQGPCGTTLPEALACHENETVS

outcome, inactive:
CN(C)C(=O)c1ccc(NC(=O)c2sccc2-c2ccccc2)cc1
O=C(Nc1cccc(Br)c1)c1ccc(CSc2ccccc2)cc1
O=C(Cc1ccc(Cl)cc1)Nc1ccc(C(=O)N2CCCCC2)cc1
O=C(Cc1ccc(Cl)cc1)Nc1ccc(CN2CCCCC2)cc1
C[C@@H](CSc1ccc(Br)cc1)CN1CC[C@H](NC(=O)OCc2ccccc2)CCC1=O
Cc1cccc(C)c1NC(=O)CN(Cc1ccccc1)Cc1ccccc1
CC(C)C(=O)Nc1cccc(COc2ccccc2CN(Cc2ccccc2)C(=O)OC(C)(C)C)c1
Cc1ccc(CNC(=O)CCc2ccc(S(=O)(=O)NCC(C)C)cc2)cc1
Clc1ccc(SCc2cn3ccccc3n2)cc1
Cc1ccn2cc(CSc3ccccc3)nc2c1
Cc1cccc(COC[C@H](Cc2ccccc2)N2CCN(C(=O)c3cc(Cl)cc(Cl)c3)CCC2=O)c1
CCOC(=O)C1(C)CCN1C(=O)c1cccc(Cl)c1 (stereo not drawn)
COc1cc(OC)c(NS(=O)(=O)c2cc(C(=O)OCC(=O)NCC3CCCO3)ccc2OC)cc1Cl (stereo not drawn)
COc1cc(C(=O)N2CCNCC2)cc(OC)c1OC
COc1cc(C(=O)NCCN2CCN(C(=O)c3cc(OC)c(OC)c(OC)c3)CC2)cc(OC)c1OC
CCN(C(=O)COC(=O)CNC(=O)c1ccccc1C)C1=CCCCC1
COc1ccc(-n2c(SCC(N)=O)nnc2-c2ccco2)cc1
CNC(=O)CSc1nnc(-c2ccco2)n1-c1cccc(OC)c1
COc1ccc(-c2cccc(C3CC=CC4C3C(=O)N(Cc3ccccc3)C4c3ccc(C(F)(F)F)cc3)c2)cc1 (stereo not drawn)
CC(=O)N1N=C(c2cccc(NS(C)(=O)=O)c2)CC1c1cccs1 (stereo not drawn)
COC(=O)c1ccc(C)c(NC(=O)CSc2sc3c(O)cc(=O)[nH]c3c2C#N)c1
CSc1nsc(SCC(=O)Nc2ccc(Cl)c(C(=O)O)c2)n1
CCCCc1c(-c2ccccc2F)ncn1CCc1ccccc1OC
C[C@H](NC(=O)OCc1ccccc1)C(=O)NNC(=O)[C@H](C)NC(=O)OCc1ccccc1
CC(C)c1ccc(NC2CCCN(C(=O)CC3CCCC3)C2)cc1 (stereo not drawn)
Cc1ccsc1C(=O)NNC(=O)CCN1CCN(c2ccccc2)CC1
Cc1ccc(-c2csc(NC(=O)Cn3[nH]c(=O)c4ccccc4c3=O)n2)cc1
Cc1sc(NC(=O)Cn2[nH]c(=O)c3ccccc3c2=O)nc1-c1ccccc1
CCN(c1ccccc1)S(=O)(=O)c1ccc2[nH]c(=O)[nH]c2c1
Cc1cc(C)c(OCC(=O)NCC(C)(C)N2CCOCC2)c(C)c1
Cc1ccc2cc(CN(Cc3ccc(F)cc3)Cc3nnnn3C3CCCC3)c(=O)[nH]c2c1
Cn1cc(Br)c(C(=O)Nc2c(F)c(F)c(F)c(F)c2F)n1
CN(C)CCNC(=O)c1cccc(S(=O)(=O)Nc2ccccc2F)c1
COc1ccc(OCC(=O)Nc2ccc(NC(=O)c3cccs3)cc2)cc1
CCN(CC(=O)Nc1ccc(NC(C)=O)cc1)C(=O)c1ccc(COc2ccc(C(C)(C)C)cc2)cc1
Cc1ccc(C(C(=O)NC2CCCC2)N(Cc2ccco2)C(=O)CCC(=O)Nc2cc(C)on2)cc1 (stereo not drawn)
Cc1ccccc1OCC(O)CN1CCN(CC(O)COc2ccccc2C)CC1 (stereo not drawn)
CCOC(=O)C1CCc2c(ccc3ccccc23)N1CCC#N (stereo not drawn)
CC(C)(C)Cc1nnc(NC(=O)Cc2cccs2)s1
CN(C)CCCNC(=O)c1cc(C(=O)c2ccccc2F)c[nH]1
COc1ccc(C(=O)OCCN2CCCCC2)cc1
Cc1ccc(C(C(=O)NC(C)(C)C)N(Cc2ccco2)C(=O)CCC(=O)Nc2ccccn2)cc1 (stereo not drawn)
CCC(C)(C)NC(=O)C(c1ccc(OC)cc1)N(Cc1ccco1)C(=O)CCC(=O)Nc1cc(C)on1 (stereo not drawn)
COc1ccc([C@H]2N[C@]3(CCCN(Cc4cccn4C)C3=O)[C@H]3C(=O)N(C)C(=O)[C@@H]23)cc1
C=CCn1c(SCC(=O)c2ccc(O)c(O)c2)nnc1-c1ccc(C)cc1
COc1ccc(C)cc1N(C)C(=O)Cc1c(C(=O)O)n(C)c2ccccc12
COc1ccccc1NC(=O)CNc1ccc(F)c(Cl)c1
CC1CN(CCOc2ccccc2-c2ccccc2)CC(C)O1 (stereo not drawn)
CCc1ccc(N(C(=O)CCC(=O)Nc2cc(C)on2)C(C(=O)NC2CCCC2)c2ccco2)cc1 (stereo not drawn)
COc1cc(C(C)=O)ccc1OCc1cn(CC(=O)c2ccc(O)cc2)nn1
CS(=O)(=O)N(CC(=O)N1CCCCCC1)c1cccc(F)c1
CS(=O)(=O)N(CC(=O)N1CCCC1)c1cccc(F)c1
C#CC1(NC(=O)NCCCC)CCCCC1
Cc1ccc2nc(-c3ccccc3)c(Cc3cccc(Cl)c3)n2c1
Fc1ccc(-c2nc3ccc(Cl)cn3c2Cc2cccc(F)c2)cc1
COc1ccccc1CNS(=O)(=O)c1cccs1
C=C(C)Cn1c(N2CCN(c3ccc(OC)cc3)CC2)nc2c1c(=O)n(C)c(=O)n2C
Cn1cnc2c(NCc3ccco3)ncnc21
COC(=O)c1cccc(NC(=O)CSc2nnc(COc3ccc(C#N)cc3)n2-c2ccccc2)c1
Cc1cn(CC(=O)NCc2ccccc2)c(=O)[nH]c1=O
O=C1OCCOC2CCCc3oc(C4=CCCCC4)c1c32 (stereo not drawn)
Cc1ccc(NS(=O)(=O)c2ccc3c(c2)N(C)CCO3)cc1
Cc1ccc2nc(SC(C)C(=O)N3CC(C)OC(C)C3)[nH]c2c1 (stereo not drawn)
Cc1ccccc1NS(=O)(=O)c1ccc(C(=O)NCC2CCCO2)cc1 (stereo not drawn)
O=C(c1ccc(F)cc1)N1CCOCC1
O=C(CSc1ccccc1Cl)N1CCOCC1
CCOc1ccc(C(C)C)cc1S(=O)(=O)n1ccnc1C
Cc1ccc(S(=O)(=O)N(C)c2ccc(NS(C)(=O)=O)cc2)cc1
